From PubChem
A selection: hits, their analogues and other compounds. The true share with any hit is near 3.7%.
GLP-1R inv ag: acts as inverse agonist at human GLP-1 receptor | P43220 | HEK293 GLP-1R CRE-luciferase, luminescence, 24 h; GLP-1R form is constitutively active | Potency, µM (highest dose often 38.3 µM), for inactives: at the highest dose activity change, negative = inhibition, most hits filed as inhibitors | 410,000 compounds, 1.6% hits | AID 624417; note: % is set by controls: 0 for no effect and ±100 for the full control effect; nearly all actives have a fitted effect of over 55% in size
Target sequence (P43220 whole entry, looked up): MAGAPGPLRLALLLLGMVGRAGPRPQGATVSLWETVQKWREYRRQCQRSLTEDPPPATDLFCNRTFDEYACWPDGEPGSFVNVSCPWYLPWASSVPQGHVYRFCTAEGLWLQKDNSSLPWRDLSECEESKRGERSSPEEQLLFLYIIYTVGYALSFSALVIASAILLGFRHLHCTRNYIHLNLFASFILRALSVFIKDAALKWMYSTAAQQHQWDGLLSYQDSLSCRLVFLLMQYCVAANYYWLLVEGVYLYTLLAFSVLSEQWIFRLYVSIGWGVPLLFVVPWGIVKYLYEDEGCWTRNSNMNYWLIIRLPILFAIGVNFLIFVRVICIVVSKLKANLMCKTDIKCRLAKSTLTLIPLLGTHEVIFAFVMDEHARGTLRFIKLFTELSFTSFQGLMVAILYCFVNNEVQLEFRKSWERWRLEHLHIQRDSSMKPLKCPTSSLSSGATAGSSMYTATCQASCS
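Stable HEK293 clone (constitutively active GLP-1R + cAMP-response luciferase); 200 cells/uL plated, 12 h pre-culture, compound 24 hr, 37 deg C/5% CO2; detection reagent 12 min RT; luminescence.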
TGFb inhibitor: blocks TGF-b signaling | Potency, µM (top dose mostly 46.1 µM), for the others: at the highest dose activity, negative = inhibition, most hits filed as inhibitors | 410,000 compounds, 1.2% hits | HepG2 CAGA-GFP TGF-b/SMAD3 reporter, GFP fluorescence, 18 h; TGF-beta stimulated, 500 pg/mL final; note: % is set by controls: 0 for no effect and ±100 for the full control effect; nearly all actives have a fitted effect of over 65% in size
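Cell-based qHTS in HEPG2 carrying a CAGA-GFP Smad reporter; compounds added before 500 pg/mL final TGF-beta, 18 h incubation at 37 degrees C, GFP fluorescence quantified per cell by imaging cytometry.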
HepG2 tox: HepG2 cytotoxicity, counter-screen for TGF-b inhibitors. AID 588856. 410,000 compounds, 0.76% hits. HepG2 CAGA-GFP viability, ATP luminescence, 18 h. Potency, µM (series often up to 46.1 µM), without a hit: at the top dose activity change, negative = cytotoxicity, most hits filed as cytotoxic
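CellTiter-Glo luminescence gave cytotoxicity after 18 hours at 37 degrees C. The cells were HepG2 CAGA-GFP in 1% FBS DMEM, stimulated with 500 pg/mL TGF-beta after compound addition. %Activity was normalised to no-cell wells (complete cell-killing) and DMSO (no toxicity), and curves were fitted and classified.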
GLP-1R agonist: GLP-1 receptor (human) agonism | HEK293 GLP-1R CRE-luciferase, luminescence, 4-6 h; cells express a hypersensitive GLP-1R form | Potency, µM (highest dose often 45.6 µM), for inactives: top-dose activation, usual class: activators | 380,000 compounds, 0.007% hits | AID 624172; note: % of control where 0% means no effect
ATXN2 expr inh: reduces ATXN2 reporter expression in HEK-293 cells | Potency, µM (titrated, usually from 57 µM), for inactives: at the highest dose activity change, negative = inhibition, actives largely listed as inhibitors | AID 1745845 | HEK-293 ATXN2-luciferase reporter, luminescence, 24 h | 360,000 compounds, 0.72% hits; note: % is set by controls: 0 for no effect and ±100 for the full control effect; nearly all actives have a fitted effect of over 55% in size
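qHTS (up to 57 uM final) was run with 24 h compound exposure of reporter cells at 37 °C. Each well was multiplexed: SteadyGlo luminescence measured ATXN2-luciferase expression after a fluorogenic Gly-Phe-AFC viability readout (25 uM final).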
ATXN viability: reduces viability in counter-screen for ATXN expression inhibitors. S2 cells (HEK-293 line with an ATXN2-luciferase reporter) viability, CellTiter-Fluor protease fluorescence, 24 h. 400,000 compounds, 0.49% hits. Potency, µM (highest dose often 56.7 µM), most hits filed as cytotoxic; note: nearly all actives have a fitted effect of over 40% in size
* = called active by the depositor; i = inactive; ? = inconclusive; nt = no result shown; ! = a repeat was not active; [ ] = remark or other dose. Calls come from the whole dose curve; as a rule, active = well fitted curve in the direction sought with a large enough effect; inconclusive = small, poorly fitted or top-dose-only effect, or another doubt; inactive = no such curve, though single readings can be large; an effect the other way counts as inactive or inconclusive. Potency is the fitted concentration of half-maximal effect.

SMILES | GLP-1R inv ag | TGFb inhibitor | HepG2 tox | GLP-1R agonist | ATXN2 expr inh | ATXN viability
O=C(NNc1nc2ccccc2s1)c1ccc(F)cc1 | -29% | -11% | -58% | 1% | 3% | i
CCCCN1CC(c2nc3ccccc3n2CCCCOc2ccccc2C)CC1=O (stereo not drawn) | ? | ? | 18µM* | nt | -24% | ?
C#CCN(C1CCCC1)S(=O)(=O)C=C | nt | -20% | -65% | nt | nt | nt
O=C(Nc1nnc(SCc2ccc(F)cc2)s1)c1cccnc1Cl | -7% | -6% | 0% | -3% | 5% | i
FC(F)(F)c1cccc(NC(=S)NC(c2ccccc2)c2ccccc2)c1 | 2.8µM* | ? | -48% | 5% | ? | i
Cc1ccc(NC(=O)Nc2nnc(N(C)Cc3ccccc3)s2)cc1 | -8% | ? | -27% | nt | nt | nt
O=[N+]([O-])c1cc2ncccc2c2ncccc12 | 3.2µM* | -14% | -20% | 2% | nt | ?
Cc1ccc(OCCN2CCC2(C)C(=O)NCc2ccc(C(F)(F)F)cc2)cc1 (stereo not drawn) | ? | 13µM* | -39% | 5% | 0% | i
O=S(=O)(NCC(c1cccs1)S(=O)(=O)c1ccccc1)c1ccc(F)cc1 (stereo not drawn) | -9% | 4µM* | -59% | nt | nt | nt
Cc1ccc(CNC(=O)c2ccc(CSCc3ccccc3Cl)o2)cc1 | ? | -12% | -22% | nt | nt | nt
CCOC(=O)c1ccc(Nc2nc3nonc3nc2Nc2cccc(C)c2C)cc1 | 2.8µM* | ? | -45% | nt | nt | nt
O=C(NCC1CCN(Cc2ccc(Cl)cc2)CC1)C1CCCN(c2ncnc3c2nc2n3CCCCC2)C1 (stereo not drawn) | ? | -23% | -21% | 10% | nt | ?
O=S(=O)(c1ccc(Cl)cc1)N1CCN(c2nc(-c3ccc(Cl)cc3)nc3ccccc23)CC1 | nt | -8% | -21% | nt | nt | nt
Cc1ccc(CNC(=O)c2cc3c(=O)n4cccc(C)c4nc3s2)cc1 | 11% | -30% | -2% | nt | 4% | i
O=C(NC1CCCC1)C(c1ccsc1)N(C(=O)Cc1cccs1)c1ccc(F)cc1 (stereo not drawn) | 17% | -4% | 4% | 4% | 3% | i
O=C(CCc1ccccc1O)N/N=C/c1ccc(Sc2cccc3cccnc23)o1 | -7% | 14µM* | -59% | -1% | -26% | ?
Cc1ccc(Cl)cc1N1CCN(C(=O)c2cnn(C)c2C2CCN(C(=O)OC(C)(C)C)CC2)CC1 | 10µM* | ? | -6% | nt | nt | nt
Cc1cccc2c1Sc1ccc(Cl)cc1CC2N1CCNCC1 (stereo not drawn) | ? | ? | -156% | -14% | ? | 16µM*
Cc1cnc2c(C)cccc2c1/C=C/c1ccc(N(C)C)cc1 | nt | ? | -32% | nt | nt | nt
Cc1ccc(CCNC(=O)c2ccc(CS(=O)(=O)c3ccc(Cl)cc3)o2)cc1 | -13% | -6% | -5% | nt | 4% | i
COc1cc2c(NC3CCN(C(C)C)CC3)nc(C3CCCCC3)nc2cc1OCCCN1CCCC1 | nt | nt | nt | nt | 22µM* | nt
Cc1ccc2nc3ccc(N4CCCC4)nn3c(=O)c2c1 | 18% | -27% | -16% | -12% | 38% | i
CC(C)c1cnn2c(NCc3ccccc3)cc(N[C@@H](CO)[C@H](O)CO)nc12 | nt | nt | nt | nt | 0.27µM* | nt
COc1ccc(C(=O)Nc2ccc(OCc3ccccc3)cc2)cc1[N+](=O)[O-] | 45% | 17% | 2% | -10% | nt | nt
O=C(Nc1ccc(Nc2ccccc2)cc1)C(Cl)Cl | -12% | 13µM* | -77% | 17% | -16% | ?
SMILES | GLP-1R inv ag | TGFb inhibitor | HepG2 tox | GLP-1R agonist | ATXN2 expr inh | ATXN viability
CO[C@H]1C[C@@H]2CC[C@@H](C)[C@@](O)(O2)C(=O)C(=O)N2CCCC[C@H]2C(=O)O[C@H]([C@H](C)C[C@@H]2CC[C@@H](OC(=O)C(C)(CO)CO)[C@H](OC)C2)CC(=O)[C@H](C)/C=C(\C)[C@@H](O)[C@@H](OC)C(=O)[C@H](C)C[C@H](C)/C=C/C=C/C=C/1C | nt | nt | nt | -4% | nt | nt
CCN1CCC[C@@H]1CNC(=O)c1cc(S(=O)(=O)CC)ccc1OC | nt | nt | nt | 0% | nt | nt
COc1ccc(CN2[C@@H](CC(=O)O)c3ccc(/C=C/C(=O)O)cc3S2(=O)=O)cc1 | nt | 12% | 28% | nt | nt | nt
C#CC(=O)N(c1ccc(OC)c(OC)c1)C(C(=O)NC1CCCC1)c1cccs1 (stereo not drawn) | ? | ? | 13µM* | -35% | ? | nt
COc1cccc(C(=O)NCc2cn3ccccc3n2)c1 | 0% | 0% | -19% | nt | nt | nt
NC(=S)N=Nc1c(O)[nH]c2ccccc12 | 13% | -2% | 25% | 6% | -14% | i
CCc1nc2ccc(C(=O)NCCc3ccccn3)cn2c1N(C)Cc1ccc(N(C)C)cc1 | 10% | ? | 13µM* | 7% | -1% | i
CN(C)S(=O)(=O)N(CC(=O)NCCSCc1ccc(Cl)cc1)c1ccccc1 | 8.9µM* | -24% | -13% | 15% | -6% | i
O=C1C=C(N(CCO)Cc2ccccc2)c2ccccc2C1=O | 19%[0.307 µM] | 8.9µM* | 10µM* | -25% | 27µM* | nt
CC(C)(C)c1ccc(C(=O)NC(=S)N2CCCCCC2)cc1 | 7.1µM* | -2% | -2% | 1% | -11% | i
CCSc1cc(N2CC(C)OC(C)C2)nc(-c2ccccc2Cl)n1 (stereo not drawn) | 10µM* | 2% | -1% | 18% | 0% | i
CC(C)(S)C(=O)N[C@H](CS)C(=O)O | nt | nt | nt | -1% | nt | nt
COc1ccc(NC(=O)COc2ccccc2C(=O)Nc2ccccc2)cc1 | nt | 17% | -10% | nt | nt | nt
O=C(CNC(=O)c1ccccc1Br)N/N=C/c1cc(Br)ccc1O | ? | -17% | -8% | 0% | 10µM* | i
Cc1cc(SCC(=O)N/N=C/c2ccc(O)cc2O)c(C)cc1Br | 7.9µM* | 0% | -21% | -7% | 18µM* | i
O=c1c2ccccc2sn1-c1ccccc1 | 10µM* | 16µM* | -60% | -8% | ? | nt
